# TEAD-YAP block: TEAD-YAP interaction inhibition | HEK-TIYL cells, TEAD-Gal4/YAP UAS-luciferase luminescence | inhibition, % at 9.12 µM | 640,000 compounds, 1.4% hits | AID 1259422; in the data active = inhibition above about 32%;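 note: 0% = median of test compound wells and 100% = reference inhibitor wells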
# GPR151 ag: activates the human receptor GPR151; Q8TDV0; PathHunter beta-arrestin GPR151 cells, luminescence; activation, % at 11.2 µM; 650,000 compounds, 1% hits; AID 1508602; in the data active = activation above about 4.9%;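 note: 0% = median of compound wells and 100% = cells with positive control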
# FBW7 activator: human FBW7 E3 ligase activation, primary screen; AID 1259310; normalized activity (activation), % at 26.1 µM; 650,000 compounds, 0.13% hits; Q969H0; AlphaScreen FBW7–phospho-cyclin E peptide binding, activator screen; in the data active = normalized activity above about 1.9%;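 note: purified mutant Fbw7 with reduced substrate affinity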
# MITF inh: blocks human microphthalmia-associated transcription factor | O75030 | AlphaScreen MITF homodimerization, bead proximity signal | inhibition, % at 2.6 µM | 650,000 compounds, 0.91% hits; in the data active = inhibition above about 50%;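 note: 0% = vehicle wells with protein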
# * = called active by the depositor. In the library only some 3.4% were active in any assay of this set; here they are far more common.
SMILES,TEAD-YAP block,GPR151 ag,FBW7 activator,MITF inh
O=C(Nc1nc2c(s1)CCCC2)c1cc(Cl)sc1Cl,49.0*,-8.5,0.2,16.9
CCC(C)(C)NS(=O)(=O)c1ccc2c(c1)SCCN2C(C)=O,-1.4,-1.1,0.0,7.6
N#Cc1ccc(COC(=O)CCC(=O)c2cccs2)cc1,4.0,-0.8,0.1,6.8
CC[n+]1ccc(/C=C/c2ccc(OC)cc2OC)cc1,41.9*,-0.6,0.2,1.9
COc1ccccc1N1CCN(C2CCCN(CCCn3cccn3)C2)CC1 (configuration not stated),-5.0,0.0,0.1,2.1
CCN1CCN(C(=O)NCc2noc3ccc(C)cc23)CC1,9.1,-0.7,-0.1,6.9
O=C(Cc1ccccc1Cl)Nc1nc2c(s1)CCCC2,16.8,2.5,-0.1,2.2
COc1c(-c2cnn(C)c2)ccc2cnc(Nc3ccc(-n4cnc(N5CCOCC5)n4)cc3)nc12,80.8*,-0.7,-0.1,14.9
CCN(CC)c1ccc(/C=N/NC(=O)c2cc(C)oc2C)c(O)c1,53.4*,-4.1,-1.1,9.8
COc1cc(C2c3cccn3CCN2S(=O)(=O)c2ccc([N+](=O)[O-])cc2)cc(OC)c1OC (configuration not stated),11.3,-0.7,-0.1,12.7
Cc1ccc(/C=N/NC(=O)c2ccccc2O)c(O)c1,24.6,-0.5,0.0,8.6
C=CCNCCCOc1ccc(Br)cc1Cl,-17.9,-2.6,-0.1,15.1
Cc1cccc(-c2nc3s/c(=C\c4ccco4)c(=O)n3n2)c1,0.8,0.5,0.0,8.6
COCCCNCCCOc1c(Cl)cc(C)cc1Br,51.1*,0.1,0.1,50.0
CCOC(=O)N1CCc2c(sc(NC(=O)/C=C/c3ccccc3Cl)c2C#N)C1,-2.3,-0.7,-0.1,-6.3
COc1ccc2c(c1)cc(C)c1nn(CC(=O)NC(C)C)c(=O)n12,-5.5,0.9,-0.1,10.1
COCCCN1C(=O)c2[nH]nc(-c3ccccc3O)c2C1c1cccc(Cl)c1 (configuration not stated),36.5*,0.9,0.0,9.4
CCOc1cc(C2C(C#N)=C(N)Oc3c2c(C)nn3-c2cccc(Cl)c2)ccc1O (configuration not stated),10.0,-1.5,-0.4,18.6
Cn1c(Nc2nc(NCc3ccccc3)c3ncn(C4CCCCC4)c3n2)nc2ccccc21,4.4,3.3,-0.2,-1.0
CC(=O)c1c(C)[nH]c(C(=O)OCC(=O)Nc2cccc(Cl)c2)c1C,43.9*,-0.8,0.1,7.1
COc1ccccc1C(=O)OCC(=O)c1ccccc1,2.5,-1.7,0.0,6.7
CS(=O)(=O)N(CC(=O)NC1CC2CCC1C2)c1ccc(OCc2ccccc2)cc1 (configuration not stated),6.5,-0.7,0.1,3.8
O=c1ccc2ccc(OCc3c(F)cccc3F)cc2o1,-22.8,-1.5,-0.3,2.0
Cc1nc(NCc2ccc(F)cc2)c2c(C)c(C)sc2n1,34.8*,1.0,0.1,8.4
O=C(C1CCN(Cc2cccc(O)c2)CC1)N1CCN(Cc2ccccc2)CC1,4.4,0.2,0.5,47.8
SMILES,TEAD-YAP block,GPR151 ag,FBW7 activator,MITF inh
COc1ccc(CNc2ccc3ncc(-c4ccncc4)n3n2)cc1,65.8*,-0.4,-0.2,-1.4
COc1cccc(C2(CC(=O)N(C)C(C)C)CC(=O)N(CCN(C)C)C2=O)c1 (configuration not stated),-3.9,1.4,0.1,0.1
C=CCn1c(C)c(/C=c2/sc3n(c2=O)C(c2ccc(F)cc2)C(C(=O)Nc2ccccc2)=C(C)N=3)c2ccccc21 (configuration not stated),-0.7,0.4,-0.1,-1.3
CCCNc1cc(C)nc(Oc2ccccc2)n1,80.3*,1.4,-0.1,-8.7
Cc1ccc(N(C)C(=O)Cn2c(=O)oc3cc(S(=O)(=O)N4CCCCC4)ccc32)cc1,12.9,0.4,0.7,14.7
CCNc1nc2c(c(=O)n(C)c(=O)n2C)n1Cc1cccc(C)c1,44.3*,1.8,0.0,3.1
COC(=O)c1ccc(C(=O)OC)c(S(=O)(=O)Nc2cc(OC)c(Cl)cc2OC)c1,44.6*,-1.8,0.3,9.7
O=C(O)CNC(=O)c1cc2c3c(c1)C1C=CCC1C(c1ccc(F)cc1)N3CC1CC=CC21 (configuration not stated),1.7,-1.2,-1.2,73.3*
N#C/C(=C\c1ccc(N2CCOCC2)cc1)c1nc2ccccc2s1,39.3*,-0.7,0.5,14.5
CCOc1ccc2c(c1)N(S(=O)(=O)c1ccc(NC(C)=O)cc1)C(C)(C)C=C2C,73.1*,0.1,0.1,6.0
